The nature of experiment [1]: NCI Yeast Anticancer Drug Screen. Data for the rad50 strain (AID 155).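 Also: 0% = growth of vehicle-only cultures of the same strain.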 Particulars: S. cerevisiae rad50 strain growth inhibition; at 50.0 µM; stronger effect = higher value. The essentials:
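Vehicle-treated cultures provide the reference for the growth inhibition reported for compound-exposed, repair-deficient yeast.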

The nature of experiment [2]: NCI Yeast Anticancer Drug Screen. Data for the mec2-1 strain (AID 157). The settings on record: S. cerevisiae mec2-1 strain, at 50.0 µM, stronger effect = higher value. The essentials:
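Cells of the genetically defined mec2-1 yeast strain are incubated with test compound. Inhibition of growth is calculated against vehicle-treated controls.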

The nature of experiment [3]: NCI Yeast Anticancer Drug Screen. Data for the sgs1 mgt1 strain (AID 161).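 Also: 0% = growth of cultures given vehicle only.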 Particulars: S. cerevisiae sgs1 mgt1 strain, at 50.0 µM, stronger effect = higher value. The procedure, abridged: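 Inhibition of yeast growth, normalised to vehicle-treated controls, is reported for a strain bearing genetic alterations in DNA damage repair.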
A short description of experiment [4]: NCI Yeast Anticancer Drug Screen. Data for the cln2 rad14 strain (AID 165).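 Also: 0% = growth equal to vehicle treated cultures.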 Particulars: S. cerevisiae cln2 rad14 strain, at 50.0 µM, stronger effect = higher value. The procedure, abridged:
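The screen exposed genetically defined yeast (cln2 rad14) to test compounds and scored growth inhibition relative to vehicle-treated controls.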

Experiment [5] is described as follows: NCI Yeast Anticancer Drug Screen. Data for the bub3 strain (AID 167). The settings on record: S. cerevisiae bub3 mutant strain, at 50.0 µM, stronger effect = higher value. The essentials:
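Mutant yeast screening strain plus compound; vehicle-treated cultures serve as the 0% inhibition reference.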

A short description of experiment [6]: NCI Yeast Anticancer Drug Screen. Data for the mlh1 rad18 strain (AID 175). The settings on record: S. cerevisiae mlh1 rad18 strain growth inhibition; at 50.0 µM; stronger effect = higher value. The essentials: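 Compound-treated yeast growth, normalised to vehicle controls. Strain bears defined DNA repair mutations.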

Molecules are shown by their SMILES. Compounds without any hit were thinned out: in the full panel of roughly 79,000, 15% have a hit. Unmarked numbers belong to inactive results. Active and inactive are the calls of the source. Rule as the data show it: active = growth inhibition above about 70%; inactive = the rest.

Turning to `C#CCOCC(O)C[As](=O)(O)c1cccc(Cl)c1` (stereo unspecified), the growth inhibition in experiment [1] was 5.85%; in experiment [2], 16.5%; in experiment [3], 7.9%; in experiment [4], -5.3%; in experiment [5] it was 10.7%; in experiment [6], -8.75%.

For `CC(=O)Nc1nc2c(ncn2C2OCC(OC(C)=O)C(OC(C)=O)C2OC(C)=O)c(=O)[nH]1` (stereo unspecified) (tested in a mixture with another compound), the growth inhibition was 4.1% in experiment [1]; -4.35% in experiment [2]; 2.65% in experiment [3]; -6.9% in experiment [4]; 6.1% in experiment [5]; 6.95% in experiment [6].

On to `COc1cc2c(cc1OC)[C@@H]1C(=O)c3ccc4c(c3O[C@@H]1CO2)C[C@H](C(C)C)O4`, for which the growth inhibition in experiment [1] was -11.2%; in experiment [2], -40.2%; in experiment [3], -1.45%; in experiment [4], -9.25%; in experiment [5] it was -33.6%; in experiment [6] it was 7.2%.

On to `N#Cc1ccc(Cc2ccccn2)cc1Cl`, for which the growth inhibition in experiment [1] is -1.55%; in experiment [2], -1.55%; in experiment [3], -8.9%; in experiment [4], 2.1%; in experiment [5], -18.9%; in experiment [6], 4.25%.

Take `Cc1ccc([Se][Se]c2ccc(C)cc2)cc1`: the growth inhibition in experiment [1] was 55.5%; in experiment [2], 10.7%; in experiment [3], 35.6%; in experiment [4], 30.1%; in experiment [5] it was 41%; in experiment [6] it was 43%.

Take `COc1ccc2c(c1)C1(C)CCN(CCc3ccccc3)C(C2)C1C` (stereo unspecified): the growth inhibition is 24.9% in experiment [1]; 15.4% in experiment [2]; 20.7% in experiment [3]; 0.05% in experiment [4]; 6.25% in experiment [5]; 24.4% in experiment [6].

As for `Cc1nnn[n-]1.N.N.N.N.N.[Cl-].[Co+3]`, the growth inhibition in experiment [1] is 3.15%; in experiment [2], -6.95%; in experiment [3], -9.55%; in experiment [4], 2.4%; in experiment [5], -0.15%; in experiment [6], -16.5%.

In the case of `O=C1NC(=O)C(F)(n2cc(F)c(=O)[nH]c2=O)C(O)N1` (stereo unspecified), the growth inhibition in experiment [1] is -47.8%; in experiment [2], -31.3%; in experiment [3], -10.2%; in experiment [4], -40%; in experiment [5], -13.4%; in experiment [6], -54.9%.

Consider `CC(=O)c1cccc(S(=O)(=O)F)c1`, for which the growth inhibition was -9.7% in experiment [1]; -11.3% in experiment [2]; -3.25% in experiment [3]; 13% in experiment [4]; -14.9% in experiment [5]; -11.8% in experiment [6].

Turning to `O=C(Nc1c(O)[nH]c(=S)[nH]c1=O)c1ccccn1`, the growth inhibition is 6.95% in experiment [1]; -14.7% in experiment [2]; -3.75% in experiment [3]; 1.7% in experiment [4]; -8.3% in experiment [5]; -8.3% in experiment [6].

Consider `Cc1ccc([P+](=O)O)cc1Cl`, for which the growth inhibition in experiment [1] is -12.1%; in experiment [2] it was -3.75%; in experiment [3] it was -8.55%; in experiment [4] it was -9.25%; in experiment [5] it was 1.65%; in experiment [6], -3%.

`COC[C@H]1OC(=O)c2coc3c2[C@@]1(C)C1=C(C3=O)[C@@H]2CCC(=O)[C@@]2(C)C[C@H]1OC(C)=O`: the growth inhibition was 92.3% (active) in experiment [1]; 93.3% (active) in experiment [2]; 89.4% (active) in experiment [3]; 89.1% (active) in experiment [4]; 86.1% (active) in experiment [5]; 88.8% (active) in experiment [6].

As for `Cc1ccc(Oc2ccc3c(c2)CN(C)CC3)cc1`, the growth inhibition in experiment [1] is 93.8% (active); in experiment [2], 90.5% (active); in experiment [3] it was 96.8% (active); in experiment [4] it was 74.5% (active); in experiment [5], 96.6% (active); in experiment [6] it was 95.7% (active).

On to `CC1(C)OC2(C)CCC1C1C2N1C(=O)c1ccccc1` (stereo unspecified), for which the growth inhibition is 0.75% in experiment [1]; -9.75% in experiment [2]; 5.25% in experiment [3]; 4.95% in experiment [4]; 19.2% in experiment [5]; -6.2% in experiment [6].

Regarding `Cc1nccc2c1[nH]c1ccccc12`, the growth inhibition is 6.5% in experiment [1]; 5.7% in experiment [2]; -15.4% in experiment [3]; -5.65% in experiment [4]; 2.5% in experiment [5]; 2.3% in experiment [6].

Consider `O=c1[nH]c2ccc([As](O)O)cc2[nH]1`, for which the growth inhibition in experiment [1] was -14.8%; in experiment [2], -14.9%; in experiment [3], -4.9%; in experiment [4], -17.8%; in experiment [5], -8.25%; in experiment [6], 0.75%.

For `Nc1ccc(CCc2ccc(S(=O)(=O)F)cc2)cc1`, the growth inhibition was 94.8% (active) in experiment [1]; 95.9% (active) in experiment [2]; 98.3% (active) in experiment [3]; 92.8% (active) in experiment [4]; 92.7% (active) in experiment [5]; 92.6% (active) in experiment [6].

With `N.N.N.N.N.O=[N+]([O-])[O-].[Co+3].[O-][Cl+3]([O-])([O-])[O-]`, the growth inhibition in experiment [1] was -13.7%; in experiment [2], 4.6%; in experiment [3] it was -10.5%; in experiment [4], -3.15%; in experiment [5], -4.45%; in experiment [6], -7.75%.

`CCOC(=O)COc1cc(Cl)c(S(=O)(=O)F)cc1Cl`: the growth inhibition was 98.8% (active) in experiment [1]; 92.3% (active) in experiment [2]; 97.3% (active) in experiment [3]; 93.1% (active) in experiment [4]; 98.3% (active) in experiment [5]; 98% (active) in experiment [6].

Take `CN(C)C(=O)Oc1ccc(Cl)cc1Cl`: the growth inhibition in experiment [1] is 9.2%; in experiment [2], 18.1%; in experiment [3], -5.8%; in experiment [4], -7.3%; in experiment [5], -9.35%; in experiment [6], 32.6%.

In the case of `[C-]#[O+].[C-]#[O+].[C-]#[O+].[Cr].c1ccc([PH+](CC[As](c2ccccc2)c2ccccc2)CC[As](c2ccccc2)c2ccccc2)cc1`, the growth inhibition in experiment [1] was 5.45%; in experiment [2], -7.65%; in experiment [3] it was 27.7%; in experiment [4] it was 2.6%; in experiment [5], 11.1%; in experiment [6], 38.9%.

The values above are taken from PubChem BioAssay (NCI).
